# Rows were chosen to be rich in hits. Some 1.1% of all compounds tested hit in one or more screens of this group.
# Gli-Sufu antag: Gli-Sufu pathway antagonism; Sufu-KO-LIGHT fibroblasts, Gli luciferase reporter luminescence; inhibition, % at 5 µM; 340,000 compounds, 0.74% hits;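 active means inhibition above about 55%, limit read from the data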
# NCOA1 inh: inhibits human SRC1 coactivator. HEK293 GAL4-SRC1 luciferase reporter, luminescence. inhibition, % at 3.6 µM. 360,000 compounds, 0.12% hits. AID 588354;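 active means inhibition above the campaign mean plus 3 SD, with each screening campaign given its own cutoff, cut at about 60% in these data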
# NR5A2 inv ag: NR5A2 inverse agonism in reporter assay | O00482 | HEK293T StAR-luciferase reporter, LRH-1 transfected, 24 h | inhibition, % at 3.6 µM | 360,000 compounds, 0.13% hits;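 active means inhibition above the mean inhibition of all tested compounds plus 3 SD, cut at about 73% in these data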
# Target sequence (O00482 whole entry, looked up): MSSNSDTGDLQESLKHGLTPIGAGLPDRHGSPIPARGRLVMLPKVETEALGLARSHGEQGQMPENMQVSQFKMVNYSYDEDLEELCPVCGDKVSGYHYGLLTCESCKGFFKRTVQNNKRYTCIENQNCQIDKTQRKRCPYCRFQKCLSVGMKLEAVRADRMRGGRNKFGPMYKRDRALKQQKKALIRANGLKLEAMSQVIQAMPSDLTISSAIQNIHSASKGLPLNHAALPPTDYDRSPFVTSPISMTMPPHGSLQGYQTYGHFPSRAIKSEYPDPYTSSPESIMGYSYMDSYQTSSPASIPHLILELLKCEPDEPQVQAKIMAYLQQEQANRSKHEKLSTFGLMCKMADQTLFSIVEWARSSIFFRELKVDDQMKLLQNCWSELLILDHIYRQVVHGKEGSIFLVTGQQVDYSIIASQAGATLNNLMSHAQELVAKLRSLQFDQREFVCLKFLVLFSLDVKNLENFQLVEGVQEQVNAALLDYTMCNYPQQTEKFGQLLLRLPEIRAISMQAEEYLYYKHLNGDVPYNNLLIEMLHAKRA
# Shn3 inh set2: Schnurri-3 reporter inhibition in Clone20 osteoblasts. Clone20 osteoblast Shn3 3'UTR firefly luciferase, 24 h. inhibition, % at 12.5 µM. 360,000 compounds, 0.52% hits. AID 588674;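 active means mean inhibition of at least 75% with every replicate also reaching 75%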
# NCOA2 inhibitor: human SRC2 (NCOA2) inhibition | Q15596 | HEK293 GAL4-SRC2 luciferase reporter, luminescence | 370,000 compounds, 0.17% hits | inhibition, % at 9 µM;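 active means inhibition above the mean inhibition of all tested compounds plus 3 SD, set per campaign, cut at about 52% in these data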
# SRC3 inh: human NCOA3 inhibition; Q9Y6Q9; HEK293 GAL4-SRC3 luciferase reporter, luminescence; inhibition, % at 3.6 µM; 360,000 compounds, 0.17% hits;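 active means inhibition above a per-campaign cutoff, the mean of all compounds plus 3 SD, cut at about 60% in these data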;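 further: higher means less SRC3-driven luciferase light from the GAL4 reporter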
# Gli-Sufu confirm: confirmation of Gli-SUFU pathway antagonists; shares compounds with Gli-Sufu antag; Sufu-KO-LIGHT cells, Gli luciferase reporter, luminescence; inhibition, % at 5 µM; 2,500 compounds, 40% hits; AID 602428;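 active means mean inhibition at 5 µM reaching about 45%, limit read from the data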
# Gli cytotox: cytotoxic in Gli-SUFU antagonist counter-screen; 2,500 compounds, 32% hits; Sufu-KO-LIGHT cells cytotoxicity, ATP luminescence; shares compounds with Gli-Sufu antag; cytotoxicity, % at 5 µM;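 active means mean cytotoxicity at 5 µM above about 25%, limit read from the data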;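 further: cells exposed to compound overnight for roughly 16 to 18 hours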
# Wnt3a counter: inhibits Wnt3a reporter, counter-screen for Gli-SUFU antagonists | shares compounds with Gli-Sufu antag | inhibition, % at 6.25 µM | AID 651995 | 2,500 compounds, 20% hits | Wnt-LIGHT cells, Wnt3a-driven luciferase reporter, luminescence;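 active means mean inhibition above about 25%, limit read from the data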
# A number is an active result; - = inactive; . = no result given.
SMILES,Gli-Sufu antag,NCOA1 inh,NR5A2 inv ag,Shn3 inh set2,NCOA2 inhibitor,SRC3 inh,Gli-Sufu confirm,Gli cytotox,Wnt3a counter
CN(C)c1cc(Nc2ccc(O)cc2)c([N+](=O)[O-])c2nonc12,-,-,-,-,-,-,.,.,.
CCC1Sc2ccc(S(=O)(=O)CCC(=O)NCc3ccc(C)o3)cc2NC1=O (stereo unspecified),-,-,-,-,-,-,.,.,.
C[C@H]1C2CC(OC(=O)NCCCc3ccccc3)C(C2)[C@H]2CCCCN21 (stereo partly specified),.,.,.,.,-,.,.,.,.
CC(C)CNC(=O)OCc1cn(Cc2cccc(F)c2F)nn1,.,.,.,.,-,.,.,.,.
N#CC1C=Cc2ccccc2N1C(=O)c1ccccc1 (stereo unspecified),-,-,-,-,-,-,.,.,.
CC(C)(C)c1ccc(Cn2cnc(-c3ccc([N+](=O)[O-])cc3)c2)cc1,-,-,-,-,-,-,.,.,.
COc1cccc(Cn2c(-c3cccs3)noc2=O)c1,99,-,-,-,-,-,-,-,-
O=S(=O)(Nc1ccc(F)cc1Cl)c1ccc(-c2cnc(C3CC3)o2)cc1,-,-,-,-,-,-,-,50,-
Cc1ccc(N2CC(C)Cn3c2nc2c3c(=O)n(CC(=O)OCc3ccccc3)c(=O)n2C)cc1C (stereo unspecified),57,-,-,-,-,-,-,-,-
COc1ccc(/C=N/NC(=O)c2nc(-c3ccccc3)n(-c3ccccc3)n2)c(O)c1,63,-,-,91,-,-,62,34,56
CCC1CCCCN1C(=O)c1cc(COc2ccc3ncccc3c2)on1 (stereo unspecified),72,-,-,88,-,-,72,35,-
O=C1/C(=C2\C(=O)N(Cc3ccc(F)cc3)c3ccccc32)SC(=S)N1CCS(=O)(=O)O,-,-,-,-,-,-,.,.,.
Cc1cc(C(=O)NC2CCCc3c2cnn3-c2cccc(C)c2C)no1 (stereo unspecified),-,-,-,-,-,-,.,.,.
CCOc1ccccc1NS(=O)(=O)c1ccc(-c2cnc(C3CC3)o2)cc1,55,-,-,-,-,-,59,56,-
Cc1ccnc(NC(=O)CCC(=O)N(CC(=O)NCc2ccc(F)cc2)Cc2ccco2)c1,62.8,-,-,-,-,-,-,-,-
COc1ccc(-c2c(C#N)c(N)nc3c2CCc2ccccc2-3)cc1OC,-,.,.,.,-,.,56,-,-
Cc1cc(C)cc(NS(=O)(=O)c2ccc(NC(=S)NC(=O)c3cccs3)cc2)c1,-,-,-,-,-,-,.,.,.
Cc1ccc(S(=O)(=O)NCc2ccncc2)cc1C,74,-,-,-,-,-,73,26,36
CCOC(=O)[C@]12CCCCC/C=C\1N(CCc1ccc(Cl)cc1)C(=O)[C@H]2CC(=O)N1CCCC1,.,.,.,.,-,.,.,.,.
COC(=O)C1CN(Cc2cn(Cc3ccc(F)cc3)nn2)CCS(=O)(=O)N1Cc1ccc(F)cc1 (stereo unspecified),.,.,.,.,-,.,.,.,.
CC(=O)c1ccc(NC(=O)Nc2ccc(NS(=O)(=O)c3ccc(C)cc3)cc2)cc1,75.2,-,-,-,-,-,-,-,25.0
CCCn1c(C)cc(C(=O)COc2ccc(C)nc2[N+](=O)[O-])c1C,-,-,-,-,-,-,.,.,.
CC(C)NC(=O)c1ccc(CN2CCC(Cc3ccccc3)CC2)cc1,-,-,-,-,-,-,.,.,.
Cc1ccc(/C=N/Nc2cc(C)nc(N3CCOCC3)n2)cc1,-,-,-,-,-,-,.,.,.
Cc1cc(C)c(Cn2cnc(-c3ccc([N+](=O)[O-])cc3)c2)c(C)c1,55,-,-,-,-,-,-,28,-
SMILES,Gli-Sufu antag,NCOA1 inh,NR5A2 inv ag,Shn3 inh set2,NCOA2 inhibitor,SRC3 inh,Gli-Sufu confirm,Gli cytotox,Wnt3a counter
COc1cccc(NC(=O)CSc2nnc(-c3cc(C)n(-c4ccccc4)c3C)o2)c1,-,-,-,-,-,-,69,-,76
O=C1NCCCN1Cc1ccc(F)cc1,-,-,-,-,-,-,.,.,.
Cc1cccc(N(C)S(=O)(=O)c2ccc(-c3cnc(C4CC4)o3)cc2)c1,59,-,-,-,-,-,57,55,-
COc1cccc(/C=N\NC(=O)c2ccc(Cn3cc(Br)c([N+](=O)[O-])n3)o2)c1O,55.9,-,-,89.1,-,-,50.0,-,47.1
CCCCc1nc(N2CCN(C(=O)c3ccco3)CC2)c(C#N)c2c1CCCC2,66,-,-,-,-,-,-,-,35
COc1ccc(C2=NOC(C(=O)NCc3ccccc3)C2)cc1 (stereo unspecified),55,-,-,-,.,-,-,54,-
O=C(NCCCN1CCN(c2ccc(F)cc2)CC1)NCc1ccccc1,.,.,.,.,-,.,.,.,.
COc1cc(C2C3=C(COC3=O)Oc3cc4c(cc32)OCO4)cc(OC)c1OC (stereo unspecified),56,-,-,-,-,-,57,57,-
Cc1nn(CC(=O)NC(C)CCc2ccccc2)c(=O)c2nn(-c3ccccc3)c(C)c12 (stereo unspecified),-,-,-,-,-,-,-,-,-
C=COCCCNc1ncnc2sc(-c3ccccc3)cc12,61.2,-,-,-,-,-,47.8,38.8,-
CC1CCN(c2ccc(NC(=S)NC(=O)c3ccc(-c4cccc([N+](=O)[O-])c4)o3)cc2)CC1,-,-,-,-,-,-,.,.,.
COCC1CCCCN1C(=O)c1cc(COc2ccc3ncccc3c2)on1 (stereo unspecified),72,-,-,89,-,-,59,-,34
O=C(Nc1ccc(Nc2ccccc2)cc1)c1cc([N+](=O)[O-])ccc1Cl,-,-,-,-,-,-,.,.,.
COc1cccc(O)c1CN1CCC(C(=O)Nc2ccc(Oc3cccnc3)cc2)CC1,-,-,-,-,-,-,-,-,-
O=C(Nc1ccccc1O)c1nc(Cl)ccc1Cl,-,-,-,-,-,-,-,-,-
Cc1cc(C(=O)CSc2nnc(-c3ccccc3)n2Cc2ccc3c(c2)OCO3)c(C)n1C,-,-,-,-,-,-,.,.,.
CCN1C(=NCCOC)N[C@@H](c2cccc(C(F)(F)F)c2)C(C(=O)OC)=C1C,-,-,-,-,-,-,.,.,.
O=C(NCc1ccc(Cl)cc1Cl)C1CCN(S(=O)(=O)c2ccc3c(c2)OCCCO3)CC1,63.1,-,-,-,-,-,-,-,-
O=C(c1cc(COc2cccc(C(F)(F)F)c2)on1)N1CCC(c2ccncc2)CC1,-,-,-,-,-,-,62,37,-
O=C1NCCN1Cc1ccc(Cl)cc1,-,-,-,-,-,-,-,-,-
CN1CCN(c2ccc3c(c2)Oc2ccccc2CN(Cc2cn(Cc4ccc(F)cc4)nn2)S3(=O)=O)CC1,.,.,.,.,-,.,.,.,.
CC1CCN(c2ccccc2NC(=S)NC(=O)c2ccc(-c3cccc([N+](=O)[O-])c3)o2)CC1,79,-,-,-,-,-,86,32,-
